In PubChem BioAssay:
Activity calls are given as the source filed them.

Assays:
[1] = binders of probe aFSTL3 on microarray, primary screen, stem cell growth factor project, biochemical, small-molecule microarray, fluorescence 635/667 (AID 1064); conditions: higher = more signal;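 also: measures binding of the biotinylated anti-FSTL3 antibody to printed compounds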
[2] = binders from COS7 lysate, DM2A8 probe, primary screen, torsin A project, cell lysate, small-molecule microarray, fluorescence 635/667 (AID 1065); conditions: higher = more signal, COS7 lysate expressing mutant human TOR1A
[3] = binders of probe aFGF2 on microarray, primary screen, stem cell growth factor project, biochemical, small-molecule microarray, fluorescence 635/667 (AID 1067); conditions: higher = more signal;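 also: measures binding of biotinylated aFGF2 protein to printed compounds on slides; z-score merges feature fluorescence and signal-to-noise across triplicate slides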
[4] = binders of probe aFGF10 on microarray, primary screen, stem cell growth factor project, biochemical, small-molecule microarray, fluorescence 635/667 (AID 1071); conditions: higher = more signal;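 also: score merges 667 nm spot intensity and signal to noise from triplicate slides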
[5] = target: Neurogenic locus notch homolog protein 2 (Homo sapiens) (UniProt Q04721); experiment: Notch2 binders on small-molecule microarrays, primary screen, biochemical, small-molecule microarray, 635 nm fluorescence, stem cell growth factors (AID 1073); conditions: Notch2 binding, higher = more signal
[6] = target: Pro-neuregulin-1, membrane-bound isoform (Homo sapiens) (UniProt Q02297); experiment: NRG1 binders on small-molecule microarrays, primary screen, psychiatric disease protein project, biochemical, small-molecule microarray, fluorescence 635/667 (AID 1075); conditions: NRG1 binding, 635 nm fluorescence, higher = more signal;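 also: score combines 667 nm spot fluorescence with signal to noise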
Sequence of Pro-neuregulin-1, membrane-bound isoform (Homo sapiens) (Q02297 whole entry, looked up, the tested form may be a part, canonical isoform): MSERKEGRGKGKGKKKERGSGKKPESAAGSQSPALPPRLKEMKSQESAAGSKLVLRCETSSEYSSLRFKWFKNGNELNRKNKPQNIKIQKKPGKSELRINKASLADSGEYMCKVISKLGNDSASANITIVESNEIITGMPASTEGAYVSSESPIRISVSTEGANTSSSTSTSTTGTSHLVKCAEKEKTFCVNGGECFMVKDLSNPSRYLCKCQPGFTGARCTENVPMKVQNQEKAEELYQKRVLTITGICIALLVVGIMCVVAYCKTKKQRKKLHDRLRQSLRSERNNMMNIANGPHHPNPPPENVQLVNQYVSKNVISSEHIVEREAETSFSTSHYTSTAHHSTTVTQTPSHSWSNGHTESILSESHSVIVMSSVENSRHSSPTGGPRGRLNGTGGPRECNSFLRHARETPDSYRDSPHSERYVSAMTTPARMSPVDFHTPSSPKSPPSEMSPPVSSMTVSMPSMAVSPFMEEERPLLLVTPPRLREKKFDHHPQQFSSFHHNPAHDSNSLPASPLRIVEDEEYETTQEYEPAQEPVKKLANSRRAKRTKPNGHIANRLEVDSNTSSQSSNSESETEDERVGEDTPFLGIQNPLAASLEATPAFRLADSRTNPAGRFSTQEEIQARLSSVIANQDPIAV

[7] = test system: Neuregulin-1 EGF-like domain; experiment: binders of neuregulin-1 EGF-like domain, primary screen, biochemical, small-molecule microarray, 635 nm fluorescence (AID 1081); conditions: small-molecule microarray binding, higher = more signal;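 also: binding of the protein to compounds printed on small-molecule microarray slides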
[8] = FRG1 promoter luciferase signal modulators, primary screen, FRG1 inhibition for FSHD, cell-based, C2C12 myotubes, firefly/Renilla luciferase, luminescence (AID 1084); conditions: higher = more signal, called active from +8 up or from −8 down
[9] = binders of probe aFST on microarray, primary screen, stem cell growth factor project, biochemical, small-molecule microarray, fluorescence 635/667 (AID 1086); conditions: higher = more signal;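 also: score merges 667 nm fluorescence with signal-to-noise of each printed compound spot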
[10] = binders of probe aHhip on microarray, primary screen, stem cell growth factor project, biochemical, small-molecule microarray, fluorescence 635/667 (AID 1087); conditions: higher = more signal;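 also: score merges spot fluorescence at 667nm with spot signal to noise ratio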
[11] = test system: PRMT1 (protein arginine N-methyltransferase 1); experiment: PRMT1 binders on small-molecule microarrays, primary screen, biochemical, small-molecule microarray, 635 nm fluorescence (AID 1088); conditions: small-molecule microarray binding, higher = more signal;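 also: binding of Prmt1 protein to compounds spotted on small-molecule microarray slides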
[12] = yeast growth modulation, basal conditions, primary screen, YJM789 clinical isolate, OD600, 24 h (AID 1089);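 also: growth of clinical yeast isolate S. cerevisiae YJM 789 seeded 1000 cells per well; test concentration not given here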; conditions: S. cerevisiae YJM789 growth, higher = more signal, called active from +8 up or from −8 down
[13] = fission yeast growth modulation, primary screen, strain 972, OD600, 24 h, no modulator (AID 1090);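 also: basal condition with compound alone and no growth modifier present; test concentration not given here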; conditions: S. pombe 972 growth, higher = more signal, called active from +8 up or from −8 down
[14] = S. cerevisiae growth modulation with rapamycin, primary screen, strain BY4716, OD600, 96 h (AID 1091); conditions: higher = more signal, called active from +8 up or from −8 down; also: test concentration not given here
[15] = target: Torsin-1A-interacting protein 2 (Homo sapiens) (UniProt Q8NFQ8); experiment: LULL1 binders on small-molecule microarray, primary screen, cell lysate, human LULL1 lysate, 635/667 nm fluorescence (AID 1092); conditions: hLULL1 lysate binding, 635 nm fluorescence, higher = more signal;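 also: probe is lysate of COS7 cells overexpressing human LULL1; score merges per-feature 667 nm fluorescence with signal-to-noise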
Sequence of Torsin-1A-interacting protein 2 (Homo sapiens) (Q8NFQ8 whole entry, looked up): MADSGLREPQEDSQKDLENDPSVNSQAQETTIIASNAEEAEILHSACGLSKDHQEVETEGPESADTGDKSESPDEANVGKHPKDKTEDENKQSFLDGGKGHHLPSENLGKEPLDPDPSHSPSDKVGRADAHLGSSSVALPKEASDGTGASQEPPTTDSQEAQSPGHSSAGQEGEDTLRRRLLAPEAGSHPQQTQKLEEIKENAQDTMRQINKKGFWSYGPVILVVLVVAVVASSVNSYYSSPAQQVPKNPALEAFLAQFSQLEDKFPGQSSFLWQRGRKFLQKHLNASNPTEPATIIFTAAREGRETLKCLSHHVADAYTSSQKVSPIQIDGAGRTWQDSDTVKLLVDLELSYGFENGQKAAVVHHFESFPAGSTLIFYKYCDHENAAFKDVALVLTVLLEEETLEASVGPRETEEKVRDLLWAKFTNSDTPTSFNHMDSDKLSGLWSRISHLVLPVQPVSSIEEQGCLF

[16] = E. coli growth modulation, two-sided OD650, primary screen, E. coli filamentation project, strain DRC41, 24 h (AID 1093); conditions: OD650, 24 h, higher = more signal, called active from +8 up or from −8 down;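 also: MC1000 strain lacking acrAB efflux and sulA so SOS filamentation is blocked; test concentration not given here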
[17] = small-molecule microarray binders of probe aLefty2, primary screen, biochemical, biotinylated probe, 635/667 nm fluorescence (AID 1094); conditions: higher = more signal;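 also: score merges spot fluorescence near 667 nm with spot signal-to-noise ratio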
[18] = test system: Noggin (protein binding on small-molecule microarray); experiment: Noggin binders on small-molecule microarray, primary screen, biochemical, 635/667 nm fluorescence (AID 1095); conditions: 635 nm fluorescence, higher = more signal;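 also: score merges 667 nm feature fluorescence with signal to noise over triplicate slides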
[19] = target: Neurogenic locus notch homolog protein 3 (Homo sapiens) (UniProt Q9UM47); experiment: NOTCH3 binders on small-molecule microarray, primary screen, biochemical, 635/667 nm fluorescence (AID 1096); conditions: NOTCH3 binding, 635 nm fluorescence, higher = more signal
Sequence of Neurogenic locus notch homolog protein 3 (Homo sapiens) (Q9UM47 whole entry, looked up): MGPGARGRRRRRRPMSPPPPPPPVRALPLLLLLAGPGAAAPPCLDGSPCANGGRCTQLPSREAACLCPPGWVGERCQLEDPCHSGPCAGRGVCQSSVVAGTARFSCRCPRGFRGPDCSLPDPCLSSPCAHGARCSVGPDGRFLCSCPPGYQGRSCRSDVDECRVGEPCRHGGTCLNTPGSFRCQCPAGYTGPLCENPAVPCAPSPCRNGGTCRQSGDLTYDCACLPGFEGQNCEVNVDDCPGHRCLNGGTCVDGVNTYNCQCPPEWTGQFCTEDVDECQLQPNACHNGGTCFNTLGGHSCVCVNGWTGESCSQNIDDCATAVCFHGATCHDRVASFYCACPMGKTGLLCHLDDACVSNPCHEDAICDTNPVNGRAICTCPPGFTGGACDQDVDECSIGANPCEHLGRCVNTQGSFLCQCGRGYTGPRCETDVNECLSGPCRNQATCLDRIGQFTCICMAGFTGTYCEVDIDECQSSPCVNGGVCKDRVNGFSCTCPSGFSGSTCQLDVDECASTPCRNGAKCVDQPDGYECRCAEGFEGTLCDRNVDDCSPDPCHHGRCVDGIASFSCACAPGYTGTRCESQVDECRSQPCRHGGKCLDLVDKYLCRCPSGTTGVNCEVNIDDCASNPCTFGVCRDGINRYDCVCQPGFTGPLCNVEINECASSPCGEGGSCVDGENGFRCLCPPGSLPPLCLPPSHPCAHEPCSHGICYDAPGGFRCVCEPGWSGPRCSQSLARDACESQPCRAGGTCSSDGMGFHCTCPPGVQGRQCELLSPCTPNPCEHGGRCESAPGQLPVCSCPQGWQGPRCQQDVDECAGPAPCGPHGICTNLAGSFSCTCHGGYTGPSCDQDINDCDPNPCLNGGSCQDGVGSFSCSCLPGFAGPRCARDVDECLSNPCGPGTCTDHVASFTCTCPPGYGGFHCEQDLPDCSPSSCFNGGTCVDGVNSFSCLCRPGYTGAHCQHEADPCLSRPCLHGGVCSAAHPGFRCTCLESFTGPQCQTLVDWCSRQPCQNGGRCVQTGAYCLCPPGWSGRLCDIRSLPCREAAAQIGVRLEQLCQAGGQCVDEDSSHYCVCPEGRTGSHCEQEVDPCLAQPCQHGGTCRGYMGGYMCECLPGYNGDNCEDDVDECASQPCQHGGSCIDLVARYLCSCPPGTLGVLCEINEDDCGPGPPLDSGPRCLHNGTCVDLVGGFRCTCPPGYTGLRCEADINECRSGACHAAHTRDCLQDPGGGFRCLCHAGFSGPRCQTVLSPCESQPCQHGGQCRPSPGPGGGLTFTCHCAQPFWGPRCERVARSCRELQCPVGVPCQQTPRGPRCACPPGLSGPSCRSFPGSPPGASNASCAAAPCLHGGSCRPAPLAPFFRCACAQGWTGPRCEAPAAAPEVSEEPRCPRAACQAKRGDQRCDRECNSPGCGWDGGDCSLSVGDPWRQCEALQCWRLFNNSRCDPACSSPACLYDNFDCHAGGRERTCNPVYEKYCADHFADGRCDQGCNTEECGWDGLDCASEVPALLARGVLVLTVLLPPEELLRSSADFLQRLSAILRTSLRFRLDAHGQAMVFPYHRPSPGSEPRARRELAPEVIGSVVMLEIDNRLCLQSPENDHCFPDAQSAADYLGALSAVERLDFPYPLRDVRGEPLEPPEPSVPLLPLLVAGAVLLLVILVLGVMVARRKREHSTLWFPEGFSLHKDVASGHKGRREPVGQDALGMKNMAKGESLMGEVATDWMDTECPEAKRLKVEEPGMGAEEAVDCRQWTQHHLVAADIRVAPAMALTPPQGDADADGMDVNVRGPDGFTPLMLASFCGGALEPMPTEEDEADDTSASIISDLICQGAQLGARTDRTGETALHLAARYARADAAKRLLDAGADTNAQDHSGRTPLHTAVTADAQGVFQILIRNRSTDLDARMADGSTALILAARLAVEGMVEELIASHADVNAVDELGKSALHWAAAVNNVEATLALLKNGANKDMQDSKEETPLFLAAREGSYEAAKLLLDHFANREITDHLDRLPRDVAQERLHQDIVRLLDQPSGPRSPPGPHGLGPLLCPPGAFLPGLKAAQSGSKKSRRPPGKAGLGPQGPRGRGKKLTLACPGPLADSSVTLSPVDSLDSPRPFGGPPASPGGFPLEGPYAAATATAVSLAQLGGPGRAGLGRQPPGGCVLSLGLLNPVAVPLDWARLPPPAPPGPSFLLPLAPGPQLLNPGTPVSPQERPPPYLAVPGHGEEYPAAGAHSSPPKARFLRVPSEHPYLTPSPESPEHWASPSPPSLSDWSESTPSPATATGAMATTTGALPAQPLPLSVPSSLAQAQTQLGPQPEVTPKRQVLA

[20] = small-molecule microarray binders of probe aEGFR, primary screen, biochemical, biotinylated probe, 635/667 nm fluorescence (AID 1097); conditions: higher = more signal;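 also: probe is a biotinylated anti-EGFR antibody binding compounds printed on slides; score combines fluorescence near 667 nm and signal to noise of each spot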

SMILES | composite z-score [1] | composite z-score [2] | composite z-score [3] | composite z-score [4] | composite z-score [5] | composite z-score [6] | composite z-score [7] | z-score [8] | composite z-score [9] | composite z-score [10] | composite z-score [11] | z-score [12] | z-score [13] | z-score [14] | composite z-score [15] | z-score [16] | composite z-score [17] | composite z-score [18] | composite z-score [19] | composite z-score [20]
CCOC(=O)[C@@H]1[C@@H]2C(=O)N(CC)C(=O)[C@@H]2C[C@@H]1Sc1ccccc1 | -0.528 | 1.04 | 0.0308 | 0.712 | 1.39 | 0.354 | 1.33 | -1.02 (inactive) | 0.731 | -0.226 | 0.814 | -0.624 (inactive) | 0.792 (inactive) | 2.66 (inactive) | 1.69 | 0.0399 (inactive) | -0.0632 | -0.132 | 0.722 | 0.113
COc1ccc([Si](C)(C)[C@@H]2[C@@H](CCO)O[C@]3(C(=O)N(Cc4cccc(N5C(=O)c6cccc7cccc5c67)c4)c4ccccc43)[C@H]2C)cc1 | 0.385 | -0.106 | -0.156 | 0.691 | -0.314 | 0.779 | 0.966 | -0.34 (inactive) | -0.0576 | -0.236 | 1.22 | 2.2 (inactive) | 2.22 (inactive) | 38.9 (active) | 1.24 | 0.399 (inactive) | -0.0931 | -0.25 | 0.267 | -0.221
CCCC[C@@H]1C[C@H]1[C@@H](NC(=O)c1ccccc1)c1ccc(Cl)cc1 | 1.22 | -0.657 | -0.196 | -2.08 | -2 | -0.596 | 1.36 | 1.62 (inactive) | -0.833 | -0.134 | -1.36 | 0.222 (inactive) | -1.96 (inactive) | -2.01 (inactive) | 0.0826 | -1.49 (inactive) | -0.204 | -2.06 | -1.77 | -0.421
COC(=O)[C@H](Cc1ccccc1)N1CC(/C=C/C2CC2)=C[C@@H]1[C@@H](O)Cc1ccccc1 | -0.549 | 0.0784 | -0.0093 | 1.23 | 1.38 | 0.947 | 1.11 | -1.09 (inactive) | 0.707 | 0.177 | 1.46 | 0.107 (inactive) | -3.04 (inactive) | 0.423 (inactive) | 1.66 | 0.559 (inactive) | 0.0166 | 0.685 | 0.9 | 0.009
CC(C)N1CC=CC23O[C@@H]4C=CCCOC(=O)C4[C@H]2C(=O)N(CCO)[C@@H]3C1=O (stereo not given in full) | 0.108 | 2.11 | -0.177 | -0.351 | -0.537 | -0.637 | 0.606 | -0.286 (inactive) | -0.398 | -0.0939 | 0.291 | -0.631 (inactive) | -0.349 (inactive) | -1.2 (inactive) | -0.805 | 2.99 (inactive) | -0.145 | -0.736 | -0.362 | -0.203
CC(C)(C)OC(=O)CC[C@]1(C(=O)NCCN2CCOCC2)N=C(c2ccc(OCCCO)cc2)O[C@H]1c1ccccc1 | 0.445 | -1.1 | -0.0939 | -0.109 | -0.313 | 1.66 | 1.09 | 0.273 (inactive) | 0.285 | -0.0618 | 1.55 | 0.681 (inactive) | 0.0586 (inactive) | -0.23 (inactive) | 3.23 | 0.437 (inactive) | -0.007 | -0.316 | -0.532 | 0.34
C=CC[C@]1(C(=O)N(C)C)N=C(c2ccc(OCCCO)cc2)O[C@H]1c1ccccc1N=[N+]=[N-] | 0.396 | -0.113 | 0.161 | 0.567 | 1.48 | 1.3 | 1.2 | 1.52 (inactive) | 1.87 | -0.199 | 1.48 | 0.0061 (inactive) | -0.102 (inactive) | -0.317 (inactive) | 3.2 | 0.394 (inactive) | 0.285 | 0.464 | 1.03 | 0.0651
C=CCN1C(=O)[C@@]2(O[C@@H](CCn3cc([C@H](O)c4ccccc4)nn3)[C@H]([Si](C)(C)c3ccc(OC)cc3)[C@H]2C)c2ccccc21 | -0.0119 | 0.395 | -0.036 | 0.386 | 0.501 | 1.31 | 1.01 | -1.45 (inactive) | 0.728 | -0.289 | 1.55 | -0.78 (inactive) | -0.0638 (inactive) | 0.307 (inactive) | 1.02 | 1.1 (inactive) | -0.0507 | 0.442 | 1.16 | -0.094
C=C(COC)/C(=C/C[C@@H](OC(=O)c1ccncc1)c1ccc(CO)o1)c1cnc2ccccc2c1 | -0.376 | 1.03 | 0.0235 | 1.2 | 1.73 | 1.5 | 1.34 | 0.487 (inactive) | 0.668 | 0.115 | 1.55 | -0.854 (inactive) | 0.536 (inactive) | 0.14 (inactive) | 1.59 | 0.647 (inactive) | -0.112 | 1.88 | 1.02 | -0.0059
COc1ccc(C(O)C2C=CC3C(=O)N(c4ccccc4)C(=O)C3N2Nc2ccc(C#N)cc2)c2ccccc12 (stereo not given) | 0.983 | 0.707 | 0.0785 | 0.337 | 1.6 | 1.96 | 1.11 | 0.757 (inactive) | 1.2 | 0.0515 | 1.35 | -1.89 (inactive) | 2.35 (inactive) | 0.906 (inactive) | 3.38 | -0.945 (inactive) | 0.397 | 0.238 | 1.08 | -0.0424
O=C1C[C@]2(c3ccc([N+](=O)[O-])cc3)C(=O)N(Cc3ccccc3)c3cc(CO)ccc3[C@H]2N1CC12CC3CC(CC(C3)C1)C2 | 0.0993 | -0.728 | 0.0018 | -0.817 | -0.746 | -0.468 | -0.851 | -0.0424 (inactive) | 0.0779 | -0.369 | -0.404 | -0.251 (inactive) | 0.418 (inactive) | -1.23 (inactive) | 0.258 | 0.64 (inactive) | -0.477 | -1.43 | -1.94 | 0.0645
